These sequences were tested against ST8SIA1 (assay: pooled miR-30 sensor sort-seq; sequence = guide strand). Details: shRNA.
Also: reference of the scale not given here.

Sequence | sensor-assay potency score (higher = more potent)
TTGATTGGCACCAACATCTGAC | -0.0698
TTAGCTGTCACTAACTGACTTT | 0.0924
TTTGCTTCATCTATTTGACGGC | 0.566
TTGTCCACAAATGTCTTTCTGG | -0.546
TGACAGTGTATAATAAACCCTC | -0.586
TAGCTGTCACTAACTGACTTTT | -1.28
TTGACAATCAGCAACACTTTTA | -1.09
TAAGACGTTGTCATAGTAGTGG | 0.604
TTTGTTTCCTGAACGCTCTGGC | 0.807
TTTGATTGGCACCAACATCTGA | -0.123
TAAGTTGAATTGTCAATGGTGA | -0.263

What follows are sequences tested against ST8SIA4 in the same assay as above. Details: shRNA.

Sequence | sensor-assay potency score (higher = more potent)
TTGAAATTAATCATCTCTGTTT | 0.14
TTCTATTTGAATAACAAGGGGA | -0.346
TCTTTTGATAGGAACTTTGTTG | -0.556
TACATGAGAAGACCTGTGCTGG | -0.695
TTTCCAACCTTCTACATTGTGC | -0.709
TTGACCACTGACACATCTCGTT | 0.237
ATTGTGACTGTCAATCTCCTTT | -0.228
TTTAACTACAGAAAATATCGGT | 0.525
TTAACTACAGAAAATATCGGTC | 0.169
TTATGTAGCACATTTAATGTTT | -0.574
TTTGATAGGAACTTTGTTGGTC | 0.701

The sequences below were run against STAC in the same assay as above. Details: shRNA.

Sequence | sensor-assay potency score (higher = more potent)
TTGCAGTTTCATGTCTTCGCTG | 0.116
TATGTAAACACGCTGTTGCTGC | -0.123
TACATTTCTTCTAAGATGCTGT | 0.11
TTCTTCTTCAGAACTCACGCAG | 0.0195
TTTGTTGTAGTCTCTGAACAAA | -1.36
TTTATAGTCCTACTGCTGCTGC | -0.661
TCTTGAAAGAAAGTGATCGTTT | -0.172
TTGTACAAGGCAACATAGGTGT | -0.164
TTTCATGTCTTCGCTGTTGGTT | 0.0863
TTCCAAATCTTCATTCTCCTGT | 0.665
TTGTCAGCACTTTTGCTCCGTA | -0.694
TTGTAGTCTCTGAACAAAGTTG | -1.06

What follows are sequences tested against STAP2 in the same assay as above. Details: shRNA.

Sequence | sensor-assay potency score (higher = more potent)
TAGTTCTCTTCCTGGTTCGGTA | -0.765
TTCCACATCGATCACGTACTTG | -0.479
TTCTTCTGTAGCTCTGCCGTCA | -0.496
TAGAGGAAGCCACATCTTGGTT | -1.31

— the OligoGym collection
